The values that follow come from PubChem BioAssay (EPA / NIEHS).

Test [1] has as its target Nuclear respiratory factor 1 (Homo sapiens) (UniProt Q16656). Nature of the test: ATG_NRF1_CIS: Attagene CIS-FACTORIAL HepG2 Assay for human Nuclear Respiratory Factor 1 (NRF1) Orphan Gene (AID 2282987). The following applies: HepG2 NRF1 cis-element reporter, Attagene multiplex; actives raise or lower the signal. In short, it runs like this:
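HepG2 cells transiently transfected with multiple cis-regulated reporter units, exposed 24 h. Reporter mRNAs measured by RT-PCR, fluorescent labelling, HpaI digestion and capillary electrophoresis; bidirectional fitting against DMSO.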

The target of test [2] is Myc proto-oncogene protein (Homo sapiens) (UniProt P01106). Nature of the test: ATG_Myc_CIS: Attagene CIS-FACTORIAL HepG2 Assay for human Myelocytomatosis (Myc) Proto-Oncogene Transcription Factor (AID 2282990). The following applies: HepG2, Attagene cis-reporter transcription factor activity; actives raise or lower the signal. A digest of the protocol: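 Transiently transfected HepG2 cells bearing cis-promoter reporter units for endogenous transcription factors; 24 h exposure. Reporter mRNA measured by RT-PCR, 6-FAM primer extension, HpaI cut and capillary electrophoresis; bidirectional fit relative to DMSO.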

Test [3] in a line: ATG_NRF2_ARE_CIS: Attagene CIS-FACTORIAL HepG2 Assay for human Nuclear Factor Erythroid 2 Related Factor 2 (NFR2) response to Antioxidant Response Elements (ARE) (AID 2282992).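 On AC50: reporter mRNA level measured by RT-PCR and capillary electrophoresis fluorescence.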 The conditions noted are these: HepG2 Attagene ARE/NRF2 reporter, transcription factor activity; actives raise or lower the signal. A digest of the protocol: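 Multiplexed reporter mRNA profiling in HepG2 after a 24 h chemical exposure. Curves fitted in both directions relative to DMSO negative control.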

A short description of test [4]: ATG_Oct_MLP_CIS: Attagene CIS-FACTORIAL HepG2 Assay for human Octamer-Binding Transcription Factor (Oct) (AID 2282993). The conditions noted are these: HepG2 Attagene cis-factorial Oct reporter, mRNA; actives raise or lower the signal. A digest of the protocol: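 Readout is reporter transcript level from RT-PCR with fluorescent primer extension and capillary electrophoresis, fitted in both directions against DMSO. Transfected HepG2 reporter units report endogenous factor activity after 24 h dosing.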

Test [5] addresses Cellular tumor antigen p53 (Homo sapiens) (UniProt P04637). Nature of the test: ATG_p53_CIS: Attagene CIS-FACTORIAL HepG2 Assay for human p53 Transcription Factor (AID 2282994). The conditions noted are these: HepG2 p53 cis-element reporter, Attagene mRNA; actives raise or lower the signal. A digest of the protocol:
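Multiplexed reporter mRNA assay in human HepG2 liver cells; cis-regulated units report endogenous factor activity. Values come from bidirectional curve fitting against DMSO negative control after 24 h treatment.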

A short description of test [6]: BSK_3C_uPAR: BioMAP Diversity Plus: 3C Assay for Urokinase-type plasminogen activator receptor (uPAR) Biomarker Activity (AID 2282998). The following applies: BioMAP 3C HUVEC, uPAR biomarker ELISA; actives raise or lower the signal. A digest of the protocol:
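Cell-surface uPAR on HUVEC (3C system) read by ELISA at 24 h post-treatment, with DMSO as baseline and fitting in both directions. Parallel cultures stained with SRB to flag overt cytotoxicity.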
For orientation: ELISA stands for enzyme-linked immunosorbent assay.

Test [7] is described as follows: BSK_3C_VCAM1: BioMAP Diversity Plus: 3C Assay for Vascular cell adhesion molecule 1 (VCAM1) Biomarker Activity (AID 2282999). The following applies: BioMAP 3C HUVEC, VCAM1 ELISA, cytokine-stimulated; actives raise or lower the signal. A digest of the protocol:
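Human umbilical vein endothelial cells (3C system), biomarker read by ELISA 24 h after dosing; bidirectional fit against DMSO baseline. Cytotoxicity tracked by SRB total-protein staining in parallel cultures at biomarker time.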

In test [8] the target is human Peroxisome Proliferator-activated Receptor delta (PPARd), PPARD (gene 5467) (UniProt Q03181). Nature of the test: ATG_PPARd_TRANS: Attagene TRANS-FACTORIAL HepG2 Assay for human Peroxisome Proliferator-activated Receptor delta (PPARd) (AID 2283002; active means hit-call score of the fitted dose curve at least 0.9, where 1 is the maximum). A digest of the protocol: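 HepG2 cells transiently transfected with GAL4-UAS multiplexed reporter units driven by exogenous chimeric NR-GAL4 proteins; 24 h compound exposure. Reporter mRNA measured by RT-PCR, 6-FAM primer extension, HpaI digestion and capillary electrophoresis; gain of signal fitted relative to DMSO.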

Read-out in test [9]: Intercellular Adhesion Molecule 1 (ICAM1), ICAM1 (gene 3383)
Nature of the test: BSK_3C_ICAM1: BioMAP Diversity Plus: 3C Assay for Intercellular Adhesion Molecule 1 (ICAM1) Biomarker Activity (AID 2283003). The conditions noted are these: primary human endothelial cells (HUVEC); actives raise or lower the signal. A digest of the protocol: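 Primary human umbilical vein endothelial cells in the BioMAP 3C system were exposed to chemicals for 24 h, then ICAM-1 was quantified by ELISA. Activity was fitted bidirectionally against the DMSO negative control baseline.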

Test [10] is described as follows: BSK_3C_Proliferation: Cell Proliferation Assessment in the BioMAP Diversity Plus: 3C Assay (AID 2283006).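 On AC50: potency may reflect either rise or fall in cell number versus DMSO.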 The following applies: primary human endothelial cells (HUVEC). A digest of the protocol: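 Human umbilical vein endothelial cells were grown sub-confluent and exposed to chemical for 48 h, then fixed with 10% TCA and stained with 0.1% sulforhodamine B; absorbance at 560 nm gave relative cell number, fitted bidirectionally against DMSO baseline.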

Test [11] addresses Peroxisome proliferator-activated receptor gamma (Homo sapiens) (UniProt P37231). The test can be described thus: ATG_PPARg_TRANS: Attagene TRANS-FACTORIAL HepG2 Assay for human Peroxisome Proliferator-activated Receptor-gamma (PPARg) (AID 2283007; active means hit-call score of the fitted dose curve at least 0.9, where 1 is the maximum). In short, it runs like this:
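HepG2 cells are transiently transfected with GAL4-UAS reporter units driven by chimeric NR-Gal4 fusions and dosed for 24 h. Reporter mRNA is quantified by RT-PCR, 6-FAM labelling, HpaI digestion and capillary electrophoresis. Induction is scored against DMSO.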

The target of test [12] is Nuclear receptor subfamily 1 group I member 2 (Homo sapiens) (UniProt O75469). The test can be described thus: ATG_PXR_TRANS: Attagene TRANS-FACTORIAL HepG2 Assay for human Pregnane X Receptor (PXR) (AID 2283008; active means hit-call score of the fitted dose curve at least 0.9, where 1 is the maximum). A digest of the protocol: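 Measures mRNA induction of a GAL4-UAS-driven reporter in human HepG2 cells transiently expressing PXR fused to Gal4, following 24 h treatment. DMSO served as negative control and baseline.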

A short description of test [13]: ATG_NF_kB_CIS: Attagene CIS-FACTORIAL HepG2 Assay for human Nuclear Factor Kappa B (NF-kB) (AID 2282991). The following applies: HepG2 Attagene cis-factorial NF-kB reporter mRNA; actives raise or lower the signal. A digest of the protocol:
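HepG2 cells transfected with cis-promoter-driven reporter units, so endogenous transcription factor activity is measured. Reporter mRNA quantified 24 h after dosing by RT-PCR and capillary electrophoresis, with bidirectional fitting against DMSO.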

For test [14], the target named is human Peroxisome Proliferator-activated Receptor alpha (PPARa), PPARA (gene 5465) (UniProt Q07869). Nature of the test: ATG_PPARa_TRANS: Attagene TRANS-FACTORIAL HepG2 Assay for human Peroxisome Proliferator-activated Receptor alpha (PPARa) (AID 2283001; active means hit-call score of the fitted dose curve at least 0.9, where 1 is the maximum). In short, it runs like this: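 Measures transcriptional activity of an exogenous chimeric PPARa-Gal4 protein in transiently transfected HepG2 cells after 24 h dosing. Reporter mRNA quantified via RT-PCR and capillary electrophoresis; DMSO served as negative control.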

The target in test [15] is human Retinoic Acid Receptor beta (RARb), RARB (gene 5915) (UniProt P10826). The test can be described thus: ATG_RARb_TRANS: Attagene TRANS-FACTORIAL HepG2 Assay for human Retinoic Acid Receptor beta (AID 2283004; active means hit-call score of the fitted dose curve at least 0.9, where 1 is the maximum). In short, it runs like this:
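Fluorescent capillary-electrophoresis detection of GAL4-UAS reporter mRNA defines the endpoint, with induction over DMSO-treated wells scored as activity. Transiently transfected human hepatoma HepG2 cells expressing exogenous NR–Gal4 proteins are exposed to test chemicals for 24 h.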

In test [16] the target is Retinoic acid receptor alpha (Homo sapiens) (UniProt P10276). Nature of the test: ATG_RARa_TRANS: Attagene TRANS-FACTORIAL HepG2 Assay for human Retinoic Acid Receptor alpha (RARa) (AID 2283005; active means hit-call score of the fitted dose curve at least 0.9, where 1 is the maximum;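 on AC50: potency for increased reporter signal meaning RARa activation over DMSO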). A digest of the protocol:
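HepG2 transiently transfected with multiplex GAL4-UAS reporter units including a human RARa–GAL4 chimera; 24 h compound exposure. Reporter mRNA quantified by RT-PCR, 6-FAM labeling and capillary electrophoresis; gain of signal versus DMSO.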

In test [17] the target is human Retinoic Acid Receptor gamma (RARg), RARG (gene 5916) (UniProt P13631). Nature of the test: ATG_RARg_TRANS: Attagene TRANS-FACTORIAL HepG2 Assay for human Retinoic Acid Receptor gamma (RARg) (AID 2283009; active means hit-call score of the fitted dose curve at least 0.9, where 1 is the maximum). A digest of the protocol: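 HepG2 cells transiently transfected with multiplexed reporter units expressing chimeric RARg-GAL4 and GAL4-UAS-driven reporters; 24 h compound exposure. Reporter mRNA quantified by RT-PCR with fluorescent labelling and capillary electrophoresis; gain-of-signal fitted relative to DMSO baseline.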

A short description of test [18]: ATG_NFI_CIS: Attagene CIS-FACTORIAL HepG2 Assay for human Nuclear Factor I (NFI) (AID 2282989). The conditions noted are these: HepG2 cis-regulatory reporter, NFI response element transcription; actives raise or lower the signal. In short, it runs like this: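 Reporter transcripts were measured by RT-PCR with fluorescent primer extension and capillary electrophoresis 24 h post-treatment. HepG2 cells carried transiently transfected cis-regulated reporter constructs reporting endogenous factor activity; gain or loss fitted against DMSO baseline.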

Test [19] in a line: BSK_4H_Eotaxin3: BioMAP Diversity Plus: 4H Assay for Eotaxin 3 Biomarker Activity (AID 2283000).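 Further: CCL26 protein level quantified by ELISA in parallel with SRB cytotoxicity check.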 The conditions noted are these: primary human endothelial cells (HUVEC); actives raise or lower the signal. In short, it runs like this: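 ELISA quantitation of CCL26 (Eotaxin-3) protein from chemically dosed human vascular endothelial cells at 24 h; increases and decreases both scored relative to DMSO-treated baseline.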

SMILES strings stand for the structures. Records with an inconclusive call do not appear. Calls of active or inactive are those of the source. How the source made its calls, unless noted: active means hit-call score of the fitted dose curve at least 0.9, where 1 is the maximum; inactive means score below 0.9.

Chain of Myc proto-oncogene protein (Homo sapiens) (P01106 whole entry, looked up): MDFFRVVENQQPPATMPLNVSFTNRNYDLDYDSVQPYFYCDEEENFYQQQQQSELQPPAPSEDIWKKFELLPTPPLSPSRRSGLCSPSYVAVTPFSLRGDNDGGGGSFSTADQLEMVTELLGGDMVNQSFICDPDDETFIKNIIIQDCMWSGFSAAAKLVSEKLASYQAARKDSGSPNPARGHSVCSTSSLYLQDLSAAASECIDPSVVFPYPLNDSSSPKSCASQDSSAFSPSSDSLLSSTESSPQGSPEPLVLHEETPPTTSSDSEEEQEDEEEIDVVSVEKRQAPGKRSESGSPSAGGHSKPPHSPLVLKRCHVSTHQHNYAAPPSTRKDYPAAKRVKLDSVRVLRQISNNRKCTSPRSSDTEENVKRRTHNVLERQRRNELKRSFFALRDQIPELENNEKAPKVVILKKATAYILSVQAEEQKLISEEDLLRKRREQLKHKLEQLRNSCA
Chain of human Retinoic Acid Receptor gamma (RARg), RARG (gene 5916) (P13631 whole entry, looked up, the tested form may be a part): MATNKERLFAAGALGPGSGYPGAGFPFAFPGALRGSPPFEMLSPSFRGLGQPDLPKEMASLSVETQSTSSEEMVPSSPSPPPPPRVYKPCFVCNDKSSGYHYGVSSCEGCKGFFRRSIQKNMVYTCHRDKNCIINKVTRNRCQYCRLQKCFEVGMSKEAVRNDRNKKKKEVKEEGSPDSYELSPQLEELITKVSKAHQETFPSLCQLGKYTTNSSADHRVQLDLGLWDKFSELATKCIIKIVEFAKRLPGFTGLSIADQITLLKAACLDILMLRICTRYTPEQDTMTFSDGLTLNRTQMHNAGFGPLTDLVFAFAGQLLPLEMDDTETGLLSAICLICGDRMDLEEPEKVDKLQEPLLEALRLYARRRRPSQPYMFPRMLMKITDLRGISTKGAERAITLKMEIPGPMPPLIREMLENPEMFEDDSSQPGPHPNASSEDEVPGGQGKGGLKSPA
Chain of Cellular tumor antigen p53 (Homo sapiens) (P04637 whole entry, looked up): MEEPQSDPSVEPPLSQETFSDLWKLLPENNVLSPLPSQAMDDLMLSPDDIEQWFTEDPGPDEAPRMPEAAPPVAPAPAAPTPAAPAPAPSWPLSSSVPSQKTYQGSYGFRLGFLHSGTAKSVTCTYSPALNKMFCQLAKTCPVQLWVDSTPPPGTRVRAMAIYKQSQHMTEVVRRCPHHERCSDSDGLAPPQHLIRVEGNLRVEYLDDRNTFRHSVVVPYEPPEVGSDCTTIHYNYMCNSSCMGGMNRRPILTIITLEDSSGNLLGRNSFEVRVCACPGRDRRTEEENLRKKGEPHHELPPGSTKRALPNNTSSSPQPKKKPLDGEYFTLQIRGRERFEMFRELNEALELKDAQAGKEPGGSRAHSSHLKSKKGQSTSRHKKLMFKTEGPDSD
Chain of human Peroxisome Proliferator-activated Receptor delta (PPARd), PPARD (gene 5467) (Q03181 whole entry, looked up, the tested form may be a part): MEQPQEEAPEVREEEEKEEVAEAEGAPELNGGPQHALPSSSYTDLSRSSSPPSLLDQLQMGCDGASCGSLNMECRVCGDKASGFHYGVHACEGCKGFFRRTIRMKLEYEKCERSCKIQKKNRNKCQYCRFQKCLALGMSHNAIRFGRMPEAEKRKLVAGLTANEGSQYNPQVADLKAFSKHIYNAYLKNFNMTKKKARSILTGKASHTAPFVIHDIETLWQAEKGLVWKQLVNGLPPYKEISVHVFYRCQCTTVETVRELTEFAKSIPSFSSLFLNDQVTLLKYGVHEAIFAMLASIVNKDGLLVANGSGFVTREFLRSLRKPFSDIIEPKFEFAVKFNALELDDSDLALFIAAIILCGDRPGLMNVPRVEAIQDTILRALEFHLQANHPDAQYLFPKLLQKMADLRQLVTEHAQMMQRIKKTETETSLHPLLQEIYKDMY
Chain of human Retinoic Acid Receptor beta (RARb), RARB (gene 5915) (P10826 whole entry, looked up, the tested form may be a part): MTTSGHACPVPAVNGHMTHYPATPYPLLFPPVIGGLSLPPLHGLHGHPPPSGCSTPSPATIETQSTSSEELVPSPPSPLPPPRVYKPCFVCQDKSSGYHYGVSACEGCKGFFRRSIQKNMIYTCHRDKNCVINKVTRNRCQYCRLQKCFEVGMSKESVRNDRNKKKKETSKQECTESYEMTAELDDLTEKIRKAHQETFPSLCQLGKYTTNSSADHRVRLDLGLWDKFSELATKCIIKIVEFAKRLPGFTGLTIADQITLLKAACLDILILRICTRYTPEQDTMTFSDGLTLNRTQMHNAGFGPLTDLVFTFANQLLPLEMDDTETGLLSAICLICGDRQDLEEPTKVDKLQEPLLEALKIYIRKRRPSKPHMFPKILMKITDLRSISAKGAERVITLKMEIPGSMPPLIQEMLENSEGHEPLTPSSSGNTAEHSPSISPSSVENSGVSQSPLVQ
Chain of Nuclear receptor subfamily 1 group I member 2 (Homo sapiens) (O75469 whole entry, looked up, the tested form may be a part): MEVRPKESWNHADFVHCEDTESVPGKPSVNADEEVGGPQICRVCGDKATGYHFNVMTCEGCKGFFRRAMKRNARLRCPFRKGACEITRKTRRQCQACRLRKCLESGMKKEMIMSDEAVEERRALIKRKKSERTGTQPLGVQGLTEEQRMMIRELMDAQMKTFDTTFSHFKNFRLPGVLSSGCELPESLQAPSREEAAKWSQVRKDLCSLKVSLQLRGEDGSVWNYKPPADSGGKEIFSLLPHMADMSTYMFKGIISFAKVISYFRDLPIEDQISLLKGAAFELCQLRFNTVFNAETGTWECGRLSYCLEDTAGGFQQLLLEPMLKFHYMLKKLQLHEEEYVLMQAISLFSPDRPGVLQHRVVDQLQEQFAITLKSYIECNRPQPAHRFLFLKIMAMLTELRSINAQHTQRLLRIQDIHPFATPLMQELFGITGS
Chain of Nuclear respiratory factor 1 (Homo sapiens) (Q16656 whole entry, looked up): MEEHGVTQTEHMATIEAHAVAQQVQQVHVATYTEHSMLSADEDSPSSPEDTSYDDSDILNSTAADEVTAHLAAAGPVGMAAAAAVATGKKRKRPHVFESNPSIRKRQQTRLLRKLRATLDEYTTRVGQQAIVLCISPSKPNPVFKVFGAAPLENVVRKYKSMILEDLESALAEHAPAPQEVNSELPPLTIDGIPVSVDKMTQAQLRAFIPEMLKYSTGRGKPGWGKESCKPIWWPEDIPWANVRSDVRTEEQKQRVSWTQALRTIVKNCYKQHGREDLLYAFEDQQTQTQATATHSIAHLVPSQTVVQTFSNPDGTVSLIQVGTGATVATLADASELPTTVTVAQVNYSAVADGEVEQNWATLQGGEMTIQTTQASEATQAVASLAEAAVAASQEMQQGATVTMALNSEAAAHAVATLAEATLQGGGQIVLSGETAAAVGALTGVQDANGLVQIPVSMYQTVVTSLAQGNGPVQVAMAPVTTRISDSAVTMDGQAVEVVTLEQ
Chain of Peroxisome proliferator-activated receptor gamma (Homo sapiens) (P37231 whole entry, looked up, the tested form may be a part): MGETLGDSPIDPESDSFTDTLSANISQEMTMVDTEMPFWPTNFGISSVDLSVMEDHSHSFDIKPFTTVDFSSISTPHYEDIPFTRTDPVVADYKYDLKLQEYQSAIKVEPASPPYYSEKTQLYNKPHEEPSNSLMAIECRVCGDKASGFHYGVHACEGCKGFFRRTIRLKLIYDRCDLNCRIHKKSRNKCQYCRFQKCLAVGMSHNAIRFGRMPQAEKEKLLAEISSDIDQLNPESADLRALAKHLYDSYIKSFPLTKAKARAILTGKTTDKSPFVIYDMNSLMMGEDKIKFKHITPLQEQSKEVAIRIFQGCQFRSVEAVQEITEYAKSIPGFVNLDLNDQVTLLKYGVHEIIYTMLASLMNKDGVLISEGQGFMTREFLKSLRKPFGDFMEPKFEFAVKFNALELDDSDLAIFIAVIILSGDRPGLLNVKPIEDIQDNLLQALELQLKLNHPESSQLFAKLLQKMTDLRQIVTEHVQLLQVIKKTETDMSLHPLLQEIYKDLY
Chain of human Peroxisome Proliferator-activated Receptor alpha (PPARa), PPARA (gene 5465) (Q07869 whole entry, looked up, the tested form may be a part): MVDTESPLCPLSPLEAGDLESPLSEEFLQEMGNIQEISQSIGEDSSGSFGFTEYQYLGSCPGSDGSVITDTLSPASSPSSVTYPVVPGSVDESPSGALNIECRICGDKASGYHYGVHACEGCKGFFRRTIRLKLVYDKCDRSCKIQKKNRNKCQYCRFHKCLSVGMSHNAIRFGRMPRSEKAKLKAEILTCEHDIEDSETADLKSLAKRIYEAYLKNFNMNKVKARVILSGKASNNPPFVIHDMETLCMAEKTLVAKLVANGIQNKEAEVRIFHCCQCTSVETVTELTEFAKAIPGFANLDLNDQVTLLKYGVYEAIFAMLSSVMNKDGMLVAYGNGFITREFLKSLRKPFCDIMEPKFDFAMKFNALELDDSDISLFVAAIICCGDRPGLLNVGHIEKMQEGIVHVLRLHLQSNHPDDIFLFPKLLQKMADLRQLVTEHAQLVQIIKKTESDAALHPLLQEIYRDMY
Chain of Retinoic acid receptor alpha (Homo sapiens) (P10276 whole entry, looked up, the tested form may be a part): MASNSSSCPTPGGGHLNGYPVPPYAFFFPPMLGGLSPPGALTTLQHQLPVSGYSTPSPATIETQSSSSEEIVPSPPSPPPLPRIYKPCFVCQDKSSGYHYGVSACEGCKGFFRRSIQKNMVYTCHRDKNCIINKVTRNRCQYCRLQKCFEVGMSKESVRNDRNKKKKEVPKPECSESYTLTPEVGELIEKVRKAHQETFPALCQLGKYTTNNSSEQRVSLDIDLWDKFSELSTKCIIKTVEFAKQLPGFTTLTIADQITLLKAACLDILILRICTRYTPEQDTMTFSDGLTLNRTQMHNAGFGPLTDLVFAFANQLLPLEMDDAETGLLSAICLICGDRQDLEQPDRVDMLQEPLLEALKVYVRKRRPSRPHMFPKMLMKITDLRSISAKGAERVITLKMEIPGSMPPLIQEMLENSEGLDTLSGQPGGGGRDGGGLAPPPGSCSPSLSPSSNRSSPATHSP

With `CCc1ccc(C(c2ccc(CC)cc2)C(Cl)Cl)cc1`, the result in test [1], in test [2], in [4], in test [5], in test [8] and in test [9] was inactive. Moreover, the call in test [11] was inactive. For the same molecule, the AC50 (in general, the midpoint of the concentration-response curve, whichever way the signal moves) in [3] was 56.5 µM (active); in [6], 12.2 µM (active); in test [7], 27.4 µM (active); in [10], 13.1 µM (active); in test [12] it was 3.55 µM (active).

On to `O=C(O)C(F)(OC(F)(F)C(F)(OC(F)(F)C(F)(OC(F)(F)C(F)(F)C(F)(F)F)C(F)(F)F)C(F)(F)F)C(F)(F)F` (stereo not drawn), for which the molecule was called inactive in [1], in [2], in [13], in test [3], in [4] and in [5]. The result in test [6], in test [7], in [14], in [8], in test [9] and in test [15] was inactive. Besides, the molecule was called inactive in test [16], in test [11], in [12] and in test [17].

As to `Nc1cc(Cl)c(N)c(Cl)c1`, the molecule was called inactive in test [1], in [18], in test [2], in test [4], in [14] and in [17]. The AC50 was 9.89 µM (active) in [3]; 26.5 µM (active) in test [15]; 43 µM (active) in [16]; 38.7 µM (active) in test [11]; 19.8 µM (active) in test [12].

Consider `O=C(O)C(F)(F)C(F)(F)C(F)(F)C(F)(F)F`, for which the outcome in test [1], in test [2], in [13], in test [3], in test [5] and in [6] was inactive. Further, the outcome in test [7], in test [19], in test [14], in [9], in test [10] and in test [11] was inactive. In addition, the result in test [12] and in test [17] was inactive.
